Screening data deposited in PubChem by National Center for Advancing Translational Sciences (NCATS).
Nrf2 activator: activators of Nrf2 (ARE) signaling; AREc32 ARE-luciferase reporter (MCF7-derived line), luminescence, 24 h; Potency, µM (doses to about 46.1 µM), for the others: at the highest dose activation, most hits filed as activators; 410,000 compounds, 0.31% hits; AID 624171; also: % of control where 0% means no effect; nearly all actives have a fitted effect of over 65% in size
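Reporter line AREc32 (ARE-Fluc), seeded overnight in OPTI-MEM with 5% FBS; compound pin-transferred, 24 hr at 37 deg C, 5% CO2; luminescent read-out.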
A549 tox-1: A549 cytotoxicity, counter-screen for Nrf2 inhibitors | A549 ARE-Fluc cells, CellTiter-Fluor viability, 18-24 h | Potency, µM (doses to about 46 µM), for inactives: at the top dose activity change, negative = cytotoxicity, most hits filed as inhibitors | 390,000 compounds, 0.16% hits | AID 504648; also: % is scaled to controls: 0 for no effect and ±100 for the full control effect
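A549 ARE_Fluc cells in 5% FBS OPTI-MEM were exposed to compounds in concentration-response for 18-24 h at 37 deg C. Viability was read by CellTiter-Fluor fluorescence (Ex 405/Em 525) after 30 min, before the luciferase read.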
Pin1 inhibitor: human Pin1 inhibition. Potency, µM (top dose mostly 115 µM), for inactives: top-dose activity, negative = inhibition, most hits filed as inhibitors. AID 504891. Pin1 FP peptide displacement, HiFluor488, 10 min. Q13526. 390,000 compounds, 0.009% hits; active = well fitted inhibition curve with a large enough effect in the polarisation, with a control signal flat, not every such curve was filed as active; inconclusive = small, poorly fitted or top-dose-only effect, or effect the other way, or a change in a side signal; inactive = no such curve, though single readings can be large or run the other way; the % refers to the polarisation; also: % is scaled to controls: 0 for no effect and ±100 for the full control effect
Target sequence (Q13526 whole entry, looked up): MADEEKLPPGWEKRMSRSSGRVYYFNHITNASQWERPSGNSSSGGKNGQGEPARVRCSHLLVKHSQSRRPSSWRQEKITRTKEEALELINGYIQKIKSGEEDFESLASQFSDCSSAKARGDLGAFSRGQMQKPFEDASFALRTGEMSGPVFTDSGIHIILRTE
Nrf2 inh: blocks Nrf2 signaling; A549 ARE-Fluc reporter, luciferase luminescence, 18-24 h; Potency, µM (series often up to 46 µM), inactives show top-dose activity change, negative = inhibition, hits mostly inhibitors; 360,000 compounds, 2.1% hits; AID 504444; also: % is scaled to controls: 0 for no effect and ±100 for the full control effect; nearly all actives have a fitted effect of over 60% in size
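In this cell-based qHTS, ARE-driven firefly luciferase in A549 cells reports Nrf2 activity; the luminescent signal after BugLite lysis is the measured value, with a prior CellTiter-Fluor read for cell health.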
FLuc enzyme inh: counter-screen for Nrf2 inhibitors: firefly luciferase enzyme inhibition; Potency, µM (series often up to 57.5 µM), without a hit: top-dose activity change, negative = inhibition, usual class: inhibitors; purified firefly luciferase, luminescence inhibition; shares compounds with Nrf2 inh; 1,400 compounds, 4% hits; also: % is scaled to controls: 0 for no effect and ±100 for the full control effect; nearly all actives have a fitted effect of over 65% in size
A549 tox-2: A549 cytotoxicity, Nrf2 inhibitor counterscreen | shares compounds with Nrf2 inh | Potency, µM (doses to about 46.1 µM), for the others: top-dose activity change, negative = cytotoxicity, actives largely listed as inhibitors | 1,400 compounds, 2% hits | A549 ARE-Fluc cells, cytotoxicity counterscreen;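 also: cells exposed to compounds for 18 to 24 hours; % is scaled to controls: 0 for no effect and ±100 for the full control effect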
Nrf2 ARE inh: confirmation of Nrf2 inhibitors in A549 ARE reporter cells. A549 ARE-firefly luciferase reporter, luminescence. shares compounds with Nrf2 inh. Potency, µM (highest dose often 46.1 µM), for inactives: top-dose activity change, negative = inhibition, actives largely listed as inhibitors. 1,400 compounds, 74% hits; also: % is scaled to controls: 0 for no effect and ±100 for the full control effect; nearly all actives have a fitted effect of over 65% in size
An asterisk follows results filed as active; ? = inconclusive; / = not tested or not shown; ! = not active in a repeat. Sampled rows, rich in hits. Any-hit rate of the full collection: about 2.2%. Unless noted, calls follow the shape of the dose curve; as a rule, active = well fitted curve in the direction sought with a large enough effect; inconclusive = small, poorly fitted or top-dose-only effect, or another doubt; inactive = no such curve, though single readings can be large; an effect the other way counts as inactive or inconclusive. Potency is read from the fitted curve at half-maximal effect.

SMILES	Nrf2 activator	A549 tox-1	Pin1 inhibitor	Nrf2 inh	FLuc enzyme inh	A549 tox-2	others
CCOc1ccc(C(=O)N2CCC(c3noc(-c4ccc(S(=O)(=O)N5CCCC5)cc4)n3)CC2)cc1	-1%	-17%	9%	15µM*	/	/
CCc1ccc(-c2nc(CSCC(=O)N3CCN(c4ccc(F)cc4)CC3)c(C)o2)cc1	0%	-20%	-2%	7.3µM*	-14%	-7%
CCOc1ccc(NC(=O)c2cc3c(C)nn(-c4ccccc4)c3s2)cc1	1%	-12%	5%	?	/	/
COc1cc(C[C@@H](C)N)c(OC)cc1I	0%	-23%	-4%	?	1%	-7%	Nrf2 ARE inh=0%
Nc1nc(F)nc2c1ncn2[C@@H]1O[C@H](CO)[C@@H](O)[C@H]1O	-2%	?	-6%	0.92µM*	/	/
CC1=CC(O)C(O)C2(C)C1CC1OC(=O)C(O)C3C(C)C(O)C4(O)OCC13C42 (centres undefined)	0%	-20%	-7%	2.9µM*	-2%	-24%	Nrf2 ARE inh=5.2µM*
CC(C)N1CC=C(c2c[nH]c3ccccc23)CC1	3%	?	-4%	1.6µM*	-1%	-10%
COc1ccc(-c2nc(CSCC(=O)N3CCN(c4ccc(F)cc4)CC3)c(C)o2)cc1	0%	-8%	1%	3.3µM*	-12%	-24%	Nrf2 ARE inh=7.3µM*
CCC(C)C1NC(=O)C2CCCN2C(=O)C(CC(C)C)OC(=O)CCNC(=O)C(C)N(C)C(=O)C(C(C)C)N(C)C1=O (centres undefined)	4%	8.2µM*	-6%	5.2µM*	/	/
COc1ccc(CNC(=O)Cn2c(=O)oc3cc(S(=O)(=O)N4CCCC4)ccc32)cc1	0%	-8%	17%	?	/	/
Cc1cc(-c2ccc(C)c(S(=O)(=O)N3CCOc4ccc(Cl)cc43)c2)on1	4%	3%	?	?	/	/
CNc1cc(N2CCN(C)CC2)ccc1[N+](=O)[O-]	3%	-29%	0%	3%	/	/
Cc1c(CCNS(=O)(=O)c2ccccc2)sc2nc(-c3ccc(Cl)cc3)nn12	-1%	-21%	?	/	/	/
CCC(C(=O)Nc1ccccc1C(=O)OC)n1nc(C)c2c(C)n(-c3ccc(C)cc3)nc2c1=O (centres undefined)	-1%	-22%	18%	18µM*	/	/
Cc1ccc(-n2nc3c(=O)n(CC(=O)Nc4ccccc4F)nc(C)c3c2C)c(C)c1	5%	-1%	1%	?	/	/
CCCCCNc1c(C(=O)OCC)c(=O)[nH]c2ccccc12	3%	-27%	-3%	?	/	/
COc1ccc(C(=O)Nc2sc3c(c2C(=O)O)CC(C)(C)OC3)cc1	0%	-20%	0%	8.2µM*	/	/
C=CCn1c(O)c(C(C)=NCc2ccc3c(c2)OCO3)c(=O)[nH]c1=O	3%	3%	-6%	21µM*	/	/
CCn1cc(C(=O)c2cccs2)c2ccccc21	5%	-1%	-6%	7%	/	/
CCN(CC)C1=NC(=[N+](CC)CC)c2ccccc21	0%	?	-1%	2.1µM*	4%	-24%	Nrf2 ARE inh=4.6µM*
CC(N)Cc1c[nH]c2c1ccc1ccccc12 (centres undefined)	2%	-6%	4%	4%	/	/
Cc1ccccc1N1C(=O)NC(=O)/C(=C/c2ccc(N3CCOCC3)o2)C1=O	3%	-17%	?	1%	/	/
